Source: PubChem BioAssay (ICCB-Longwood Screening Facility, Harvard Medical School)
Shown is part of a subset that was picked to be rich in hits.
CapD inh: Bacillus anthracis CapD inhibitors, primary screen, biochemical, fluorescence intensity. CapD gamma-glutamyltranspeptidase (Bacillus anthracis Ames Ancestor). purified CapD enzyme, fluorescence intensity read-out; hits give low values. z-score (concentration not given with the values). 140,000 compounds, 0.23% hits; in the data active = z-score mostly below about -2.9, no sharp cut-off; inactive = mostly above about -1.9
Starred values were filed as active, the others as inactive; ! = not active in a repeat.

`CC1CCCCN1C(=O)Cn1ncc2c1-c1ccccc1OC2` (centres undefined) gave CapD inh -4*.
COc1ccc(/C=c2/sc3nc4ccccc4n3c2=O)cc1OC was read as CapD inh -0.045.
CCN(CC)c1ccc(CNc2ccc3c(c2)ncn3C(C)(C)C)cc1 was read as CapD inh -4.6*.
`Cc1ccc(C)n1NC(=O)c1ccco1` gave CapD inh 0.055.
`NC(=S)NCc1ccc(F)cc1` gave CapD inh -0.51.
COc1ccc(OCC(O)CNC(C)(C)C)cc1 (centres undefined) was read as CapD inh 0.47.
`CCOC(=O)c1c[nH]c(=S)[nH]c1=O` gave CapD inh -7*.
`NC(=S)Nc1ccncc1` gave CapD inh 0.65.
Clc1ccc(Oc2nc(-c3ccccc3)ns2)cc1 was read as CapD inh 0.53.
Screening COc1cccc(/C=C/C(=O)O)c1 returned CapD inh 16.
For CCCN1C(=O)c2ccccc2C(C(=O)O)C1c1ccc(OC)cc1 (centres undefined) the results were CapD inh 0.45.
Screening Cc1nc(COc2ccccc2Cl)sc1C(=O)/C=C/N(C)C returned CapD inh 6.8.
For COC(=O)c1c(C)oc2c1cc(NS(=O)(=O)c1ccc3c4c(cccc14)C(=O)N3)c1ccccc12 the results were CapD inh 0.5.
CCOc1cc2c(cc1OCC)C1C(C(=O)N3CCCCC3)c3ccccc3C(=O)N1CC2 (centres undefined) was read as CapD inh -5.9*.
Screening CCOc1ccccc1NC(=O)Cn1c(=O)oc2cc(S(=O)(=O)NC3CCCC3)ccc21 returned CapD inh 0.01.
Screening CCCOCCOC(=O)NNC(=O)CC1Sc2ccccc2NC1=O (centres undefined) returned CapD inh -1.
`Nc1cc(CCCC(=O)O)sc1CCCC(=O)O` gave CapD inh -10*.
For CCOc1ccc(CNC(=O)CCC(=O)N2CCOc3ccccc32)cc1 the results were CapD inh -0.22.
For Cc1ccc(S(=O)(=O)c2nc(C)oc2N(C)C)cc1 the results were CapD inh -3*.
Screening O=C(CSc1nnc(Cc2cc(=O)[nH]c(=O)[nH]2)n1-c1ccccc1)N1CCCC1 returned CapD inh -0.12.
Screening Cc1c(C(=O)O)sc2nc3n(c(=O)c12)CCC3 returned CapD inh -5.2*.
Screening O=c1[nH]cnc2c1sc(=S)n2-c1ccccc1 returned CapD inh -5.4*!.
For COc1ccc(-c2nc3c(sc(=S)n3-c3ccccc3)c(=O)[nH]2)cc1 the results were CapD inh 0.71.
For Cc1ccc2[nH]c(=O)c(C3=NN(C(=O)CCC(=O)O)C(c4ccccc4)C3)c(-c3ccccc3)c2c1 (centres undefined) the results were CapD inh -0.015.
For Fc1ccc(Nc2nc3nonc3nc2Nc2ccc(F)cc2F)c(F)c1 the results were CapD inh -1.2.
`COC(=O)C(C)Nc1ccc(C)cc1` (centres undefined) gave CapD inh 1.4.
For O=C(O)c1cccc(N2CCCC2)c1 the results were CapD inh 76.
Screening Oc1ccc(CN2CCOCC2)c2cccnc12 returned CapD inh 0.23.
Cc1noc(/C=C/N(C)C)c1S(=O)(=O)N(CCc1ccccc1)Cc1ccccc1 was read as CapD inh -4.3*.
For CCOC(CNC(=O)NS(=O)(=O)c1ccc(C)cc1)(OCC)c1ccccn1 the results were CapD inh -0.36.
`N=C(N)SCc1c(Cl)cccc1Cl` gave CapD inh 0.32.
Screening CCOC(=O)C(Nc1cccc(F)c1)c1ccccc1 (centres undefined) returned CapD inh -0.47.
`CC(C)c1ccc(N/C=C2/CCCCC2=O)cc1` gave CapD inh 0.42.
For CCOc1ccc(CCNC(=O)c2ccccc2-c2ccccc2)cc1 the results were CapD inh -0.98.
For O=C(OCC1CCCCN1Cc1cc2c(cc1Cl)OCO2)N1CCN(c2ccc(C(F)(F)F)cc2)CC1 (centres undefined) the results were CapD inh -0.15.
For CCc1ccc(N2C(=O)/C(=C/c3cccn3C(C)(C)C)C(=O)NC2=S)cc1 the results were CapD inh 8.6.
Screening O=S(=O)(Oc1ccc(OCc2ccccc2)cc1)c1cc(Cl)cc(Cl)c1 returned CapD inh 0.85.
`O=c1oc(-c2c(Cl)cccc2Cl)ns1` gave CapD inh 0.15.
`O=C(COc1ccccc1)Nc1ccc(-c2cn3cccnc3n2)cc1` gave CapD inh 98.
For N#C/C(=N\O)C(=O)c1ccco1 the results were CapD inh -4.6*.
Cc1onc(-c2ccccc2)c1C(=O)NC(=S)Nc1ccc(Cl)cc1 was read as CapD inh 1.1.
COc1ccc(N=Cc2cn(-c3ccccc3)nc2-c2cc3ccccc3o2)cc1 was read as CapD inh 0.2.
O=[N+]([O-])/C=C/c1c(F)cccc1Cl was read as CapD inh 0.67.
`C/C(=N\O)c1cc(Cl)sc1Cl` gave CapD inh -0.24.
